This passage reports activity, activity, % sensitization and inhibition results from PubChem BioAssay.

In assay [1] the target is Tumor necrosis factor receptor superfamily member 10B (Homo sapiens) (UniProt O14763). Briefly: viability loss of caspase-8 NB7 cells with TRAIL – with/without TRAIL, luminescence panel, confirmation (AID 651596). Conditions: NB7 neuroblastoma + caspase-8, TRAIL sensitization, NB7 Caspase-8, with TRAIL, mean of runs, at 10 µM, stronger effect = higher value.
Experiment in assay [2]: as above
Conditions: NB7 neuroblastoma + caspase-8, without TRAIL, NB7 Caspase-8, without TRAIL, mean of runs, at 10 µM.

The target in assay [3] is Tumor necrosis factor receptor superfamily member 10B (Homo sapiens) (UniProt O14763). Briefly: compound enhancement of TRAIL-induced cell killing – NB7 cells plus caspase-8, luminescence, panel, dose response (AID 652002). To be noted: NB7 neuroblastoma +caspase-8, TRAIL sensitization, luminescence viability, NB7+Caspase-8, with TRAIL, run 1; at 12.5 µM (top of the series).

For assay [4] the target is unchanged. The description is as above. Conditions: NB7 neuroblastoma +caspase-8, TRAIL sensitization, luminescence viability, NB7+Caspase-8, with TRAIL, run 2; at 12.5 µM (top of the series).
Experiment in assay [5]: as above
Conditions: NB7 neuroblastoma +caspase-8, no TRAIL, compound-alone cytotoxicity counter-screen, luminescence viability, NB7+Caspase-8, run 1; at 12.5 µM (top of the series) unless noted. On the technique in general: Counterscreens check selectivity or assay interference.

Experiment in assay [6]: as above
To be noted: NB7 neuroblastoma +caspase-8, no TRAIL, compound-alone cytotoxicity counter-screen, luminescence viability, NB7+Caspase-8, run 2; at 12.5 µM (top of the series) unless noted.

The target of assay [7] is COP9 signalosome complex subunit 5 (Homo sapiens) (UniProt Q92905). Briefly: blockers of CSN-driven cullin deneddylation – biochemical, fluorescence polarization, single concentration, SCF-Nedd8OG substrate, confirmation (AID 720654; in the data active = inhibition above about 50%;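 also: 0% = DMSO with enzyme and 100% = no enzyme wells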). To be noted: Csn5 deneddylation of SCF-Nedd8OG, 90 min, at 16.6 µM, stronger effect = higher value. (Fluorescence polarisation rises when a labelled molecule tumbles more slowly, as on binding a larger partner.)
Sequence of COP9 signalosome complex subunit 5 (Homo sapiens) (Q92905 whole entry, looked up, one chain of several): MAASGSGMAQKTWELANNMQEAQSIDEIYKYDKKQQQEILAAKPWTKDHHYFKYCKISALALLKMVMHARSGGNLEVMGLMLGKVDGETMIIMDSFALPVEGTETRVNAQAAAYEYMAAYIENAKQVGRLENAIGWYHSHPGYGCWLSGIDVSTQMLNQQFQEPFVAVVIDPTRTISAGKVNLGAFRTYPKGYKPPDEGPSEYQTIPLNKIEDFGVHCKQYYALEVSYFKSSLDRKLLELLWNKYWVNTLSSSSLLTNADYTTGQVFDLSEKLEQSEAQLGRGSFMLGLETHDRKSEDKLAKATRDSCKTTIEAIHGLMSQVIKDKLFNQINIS

Assay [8] concerns the target 72 kDa type IV collagenase (Homo sapiens) (UniProt P08253). Briefly: human MMP-2 inhibitors, single-point check – biochemical, fluorescence, single concentration, counter-screen for CSN deneddylation inhibitor project, confirmation (AID 720655;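 active = corrected plate-normalized z-score of 5 or more, or -5 or less, or inhibition of 15% or more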;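 also: plate controls were DMSO wells with enzyme for no effect and buffer wells lacking MMP-2 for full effect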). Conditions: recombinant MMP-2, FRET substrate fluorescence, 60 min; at 16.6 µM.
For the next assay, the target named is Prothrombin (Bos taurus) (UniProt P00735). Briefly: thrombin cleavage blockers, FP readout – biochemical, fluorescence polarization, single concentration, counter-screen for CSN deneddylation inhibitor project, confirmation (AID 720656;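 active = inhibition at or above a set limit, with a fluorescence interference ratio between 0.5 and a set maximum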). To be noted: bovine thrombin cleavage of Ub4-pepOG, at 16.6 µM, stronger effect = higher value.
Sequence of Prothrombin (Bos taurus) (P00735 whole entry, looked up): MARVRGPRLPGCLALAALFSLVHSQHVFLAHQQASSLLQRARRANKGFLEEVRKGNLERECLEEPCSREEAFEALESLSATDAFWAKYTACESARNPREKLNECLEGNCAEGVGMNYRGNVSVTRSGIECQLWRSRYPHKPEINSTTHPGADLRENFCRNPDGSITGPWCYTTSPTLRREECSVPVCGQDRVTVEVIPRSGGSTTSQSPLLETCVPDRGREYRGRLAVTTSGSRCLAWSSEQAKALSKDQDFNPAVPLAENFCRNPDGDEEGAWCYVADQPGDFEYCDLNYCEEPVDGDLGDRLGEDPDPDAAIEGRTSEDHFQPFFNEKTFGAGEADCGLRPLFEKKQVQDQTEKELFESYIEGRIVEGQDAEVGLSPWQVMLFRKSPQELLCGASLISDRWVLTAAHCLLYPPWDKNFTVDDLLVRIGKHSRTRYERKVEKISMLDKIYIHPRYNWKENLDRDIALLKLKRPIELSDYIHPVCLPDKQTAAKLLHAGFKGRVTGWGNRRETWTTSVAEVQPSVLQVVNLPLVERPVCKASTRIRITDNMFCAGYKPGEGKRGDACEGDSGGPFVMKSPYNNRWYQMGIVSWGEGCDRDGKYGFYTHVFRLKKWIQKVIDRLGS

The other results are listed elsewhere or left out. The source made the active and inactive calls. Rule as the data show it, unless noted: active = activity above about 50%; inactive = the rest.

Sequence of 72 kDa type IV collagenase (Homo sapiens) (P08253 whole entry, looked up): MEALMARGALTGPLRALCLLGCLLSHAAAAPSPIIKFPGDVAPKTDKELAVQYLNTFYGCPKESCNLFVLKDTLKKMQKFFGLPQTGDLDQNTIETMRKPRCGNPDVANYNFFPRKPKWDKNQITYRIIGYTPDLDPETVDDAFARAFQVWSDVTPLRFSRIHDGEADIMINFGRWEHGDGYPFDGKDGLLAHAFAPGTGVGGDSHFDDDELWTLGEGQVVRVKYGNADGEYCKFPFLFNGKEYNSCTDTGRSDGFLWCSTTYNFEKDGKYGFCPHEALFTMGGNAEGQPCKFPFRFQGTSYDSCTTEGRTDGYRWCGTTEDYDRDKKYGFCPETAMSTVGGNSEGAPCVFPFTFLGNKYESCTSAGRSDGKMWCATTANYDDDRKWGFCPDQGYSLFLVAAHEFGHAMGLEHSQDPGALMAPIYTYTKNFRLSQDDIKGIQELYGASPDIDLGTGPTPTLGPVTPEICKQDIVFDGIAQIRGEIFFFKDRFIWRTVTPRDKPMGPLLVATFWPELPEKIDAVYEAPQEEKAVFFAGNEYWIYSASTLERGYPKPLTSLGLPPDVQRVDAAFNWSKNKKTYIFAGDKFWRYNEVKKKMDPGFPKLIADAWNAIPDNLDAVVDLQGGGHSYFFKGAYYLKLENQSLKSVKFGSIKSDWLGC
Sequence of Tumor necrosis factor receptor superfamily member 10B (Homo sapiens) (O14763 whole entry, looked up): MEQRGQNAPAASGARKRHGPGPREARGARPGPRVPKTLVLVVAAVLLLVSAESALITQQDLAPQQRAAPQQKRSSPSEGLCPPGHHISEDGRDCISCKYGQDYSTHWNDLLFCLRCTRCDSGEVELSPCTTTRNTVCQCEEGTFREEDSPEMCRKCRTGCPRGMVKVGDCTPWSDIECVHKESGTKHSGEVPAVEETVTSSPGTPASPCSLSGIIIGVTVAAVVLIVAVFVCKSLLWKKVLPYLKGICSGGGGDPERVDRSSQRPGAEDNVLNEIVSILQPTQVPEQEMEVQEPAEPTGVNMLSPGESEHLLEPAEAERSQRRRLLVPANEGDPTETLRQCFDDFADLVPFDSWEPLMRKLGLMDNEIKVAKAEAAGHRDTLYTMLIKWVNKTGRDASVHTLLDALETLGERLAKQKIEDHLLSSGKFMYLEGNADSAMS

Turning to `O=C(Nc1ccc2ccccc2c1)c1ccc(Cl)cc1`, the figures for the activity in assay [1] and in [2] were 63.1% and 51.3%, respectively. The activity, % sensitization in assay [3] is 33.9%; in [4], 31.4%; in [5] it was 13%; in assay [6], -8.49%.

With `O=c1cc(-c2ccccc2)nc2cc(-c3ccc(F)cc3)[nH]n12`, the activity in [1] stood at 57.6%; in assay [2] it was 47%. The activity, % sensitization in assay [3] is 5.68%; in assay [4], -3.23%; in assay [5], -19%; in [6], -21.3%.

As to `COc1cc(SC#N)ccc1N=Cc1c(C)[nH]n(-c2ccc(Cl)cc2)c1=O`, the figures for the activity in assay [1] and in [2] were 66.9% and 41.2%, respectively. The activity, % sensitization in [3] is -29.2%; in [4], -11.6%; in assay [5], -15.4%; in [6], -20.1%.

For `O=C(NCC1CCCO1)c1ccc2c3n(nc2c1)-c1ccccc1CO3` (configuration not stated), the activity in assay [1] is 52.9%; in assay [2], 54.6%. The activity, % sensitization in assay [3] turned out to be 29.1%; in assay [4], 41.5%; in [5] it was 21%; in assay [6] it was 11.7%.

`COc1ccc(NS(=O)(=O)c2cccc(C(=O)N/N=C/c3c(F)c(F)c(F)c(F)c3F)c2)cc1`: the activity in assay [1] amounted to 77.2%; in [2], 47.5%. Also, the activity, % sensitization in assay [3] was 7.56%; in [4], 35.1%; in [5] it was -2.02%; in [6], 41.3%.

With `Cc1cccc(CC(=O)Nc2cc(C)c3c(=O)oc4ccccc4c3n2)c1`, the activity in assay [1] came out at 67.3%; in [2], 45.5%. Besides, the activity, % sensitization is -12.3% in assay [3], -4.35% in assay [4], -6.37% in assay [5] and 0.373% in [6].

For `COCCNc1c(-c2cc3ccc(C)c(C)c3[nH]c2=O)nc2ccccn12`, the activity in assay [1] is 64.9%; in assay [2], 47.6%. Moreover, the activity, % sensitization in assay [3] is 60.1%; in [4], 54.8%; in assay [5] it was -1.27%; in assay [6], 53.5%.

Regarding `CCOC(=O)c1cnc2c(-c3ccccc3)cnn2c1N`, the activity came out at 62.2% in assay [1] and 54.7% in [2]. Further, the activity, % sensitization in [3] turned out to be 38.5%; in assay [4], 22.1%; in assay [5], 13.3%; in assay [6], 5.35%.

In the case of `COc1cc(/C=C2/C(=O)NN(c3cccc(Cl)c3)C2=O)cc(Br)c1O`, the inhibition was 27.3% (inactive) in assay [7], -17.1% (inactive) in assay [8] and 36.3% (active) in the assay with Prothrombin (Bos taurus).

On to `Cc1ccc(C(=O)O)cc1-c1ccc(/C=C2\SC(=O)N(CC(=O)Nc3ccc4c(c3)OCO4)C2=O)o1`, for which the inhibition in [7] was 155% (active); in assay [8], -3.01% (inactive); with Prothrombin (Bos taurus) it was 7.47% (inactive).

As for `Fc1ccc(-c2cnn3c(-c4ccncc4)ccnc23)cc1`, the results for the activity in assay [1] and in assay [2] were 49.5% and 48.7%, respectively. Also, the activity, % sensitization in assay [3] was -13.8%; in [4], -2.37%; in assay [5] it was 13.2%; in [6], -12.3%.

Regarding `C=CCC1=C/C(=C\c2c(N)n3nc(CC(=O)N4CCOCC4)sc3nc2=O)C=C(OC)C1=O`, the results for the inhibition (in [7]; in [8]; with Prothrombin (Bos taurus)) were 16.7% (inactive), -4.68% (inactive) and 72.6% (active), respectively.

Turning to `COc1cccc(NC(=O)Nc2nccc(C)n2)c1`, the activity in assay [1] is 64.5%; in [2], 53%. The activity, % sensitization in [3] amounted to 46.7%; in assay [4] it was 47.6%; in assay [5], 25.8%; in assay [6], 11.9%.

On to `c1ccc(-c2cnc(-c3ccccn3)nn2)cc1`, for which the activity in [1] is 61.4%; in assay [2], 53.5%. Besides, the activity, % sensitization was 26.5% in [3], 46.5% in assay [4], 52.7% in [5] and 36.1% in [6].

Regarding `Cc1nc2cc(NC(=O)c3ccco3)ccc2n1C`, the activity in assay [1] came out at 47.6%; in [2] it was 48%. The activity, % sensitization in [3] is 30.3%; in assay [4], 32.8%; in [5], -8.74%; in assay [6], 21.3%.

On to `COc1ccc2[nH]c3c(C)c4cc[n+](C)cc4c(C)c3c2c1`, for which the inhibition in assay [7] was -33.2% (inactive); in [8], -35.8% (active); in the assay with Prothrombin (Bos taurus), 12.2% (inactive).

For the compound `COC(=O)CSc1nc2cc(C)ccc2cc1C#N`, the activity was 63.1% in assay [1] and 53.9% in assay [2]. Besides, the activity, % sensitization came out at 45.7% in [3], 53.4% in assay [4], 15.2% in assay [5] and 24.1% in assay [6].

Consider `CC(C)(C)C1C/C(=C/c2ccco2)C(=O)/C(=C/c2ccco2)C1` (configuration not stated), for which the values for the inhibition (in [7]; in [8]; with Prothrombin (Bos taurus)) were 71.5% (active), 1.32% (inactive) and 10.1% (inactive), respectively.

In the case of `CS(=O)(=O)c1ccc2c(c1)SC1=NC(=O)/C(=C/c3ccco3)C(=N)N12`, the inhibition in [7] is 50% (inactive); in assay [8], 4.65% (inactive); in the assay with Prothrombin (Bos taurus) it was 41.6% (active).

For `CCOc1ccc(NC(=O)Nc2cccs2)cc1`, the activity came to 63.8% in assay [1] and 46.8% in assay [2]. The activity, % sensitization in assay [3] is 36.3%; in [4], 52.3%; in assay [5] it was 40.7%; in [6], 47.8%.

For orientation: inhibition means the change of the read-out against control, counted positive when it falls.
